Unmarked numbers belong to inactive results. For some of these results: Entries with a potency or affinity are not part of this list. Activity calls are given as the source filed them. Unless noted, how the calls were made is not given here.
Tests used:
[1] = antimalarial activity against Dd2 strain (AID 2302;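 active means growth inhibition above 50% at the single 2 µM test dose, taken to imply half-maximal potency below 2 µM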;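 further: 0% = DMSO untreated growth and 100% = chloroquine plus artemisinin killed control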); conditions: P. falciparum Dd2 in RBCs, LDH growth readout, 72 h; at 2 µM; stronger effect = higher value
[2] = human hepatoma cell viability loss – ATP luminescence, cytotoxicity control for P. falciparum antimalarial project, primary screen (AID 2303;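 active means inhibition above 50%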;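 further: 0% = DMSO wells and 100% = digitonin-killed cells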); conditions: HepG2 viability, 24-48 h, at 10 µM, stronger effect = higher value
[3] = target: L-lactate dehydrogenase (Plasmodium falciparum (isolate CDC / Honduras)) (UniProt Q27743); experiment: PfLDH activity inhibition – cell lysate, 3D7 strain, counter-screen for P. falciparum growth inhibition project (AID 2304);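 further: 0% = vehicle and 100% = reference inhibitor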; conditions: P. falciparum 3D7 crude extract, LDH APAD/NBT absorbance; at 2 µM; stronger effect = higher value
[4] = inhibition of 3D7 malaria parasite growth – strain 3D7 (AID 2306);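 further: 0% = DMSO wells and 100% = chloroquine plus artemisinin control wells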; conditions: P. falciparum 3D7 erythrocytic growth, LDH absorbance, 72 h; at 2 µM; stronger effect = higher value
[5] = target: Calcium-dependent protein kinase 1 (Plasmodium falciparum (isolate 3D7)) (UniProt P62344); experiment: PfCDPK1 kinase inhibitors, biochemical, TCAMS library (AID 1159585; cut-off not given, nearly all actives have IC50 up to about 0.98 µM;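 further: inhibitors leave more ATP so luminescence rises with inhibition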); conditions: recombinant PfCDPK1, Kinase-Glo ATP depletion luminescence
[6] = target: Plasmodium falciparum protein kinase 6 (PK6, PF3D7_1337100) (UniProt Q8IDW1); experiment: PfPK6 kinase inhibitors, biochemical, TCAMS library (AID 1159586); conditions: recombinant PfPK6, Kinase-Glo ATP depletion luminescence
[7] = target: Protein kinase 7 (PK7), Plasmodium falciparum 3D7 (PF3D7_0213400) (UniProt Q7YTF7); experiment: inhibition of Plasmodium PK7 catalytic activity – biochemical, TCAMS antimalarial set, Kinase-Glo luminescence (AID 1159587); conditions: recombinant PfPK7, Kinase-Glo ATP depletion luminescence
[8] = target: Calcium-dependent protein kinase 4 (Plasmodium falciparum (isolate 3D7)) (UniProt Q8IBS5); experiment: PfCDPK4 kinase inhibitors, biochemical, TCAMS library (AID 1159588; cut-off not given, nearly all actives have IC50 up to about 0.91 µM); conditions: recombinant PfCDPK4, Kinase-Glo ATP depletion luminescence
Calcium-dependent protein kinase 4 (Plasmodium falciparum (isolate 3D7)), sequence (Q8IBS5 whole entry, looked up): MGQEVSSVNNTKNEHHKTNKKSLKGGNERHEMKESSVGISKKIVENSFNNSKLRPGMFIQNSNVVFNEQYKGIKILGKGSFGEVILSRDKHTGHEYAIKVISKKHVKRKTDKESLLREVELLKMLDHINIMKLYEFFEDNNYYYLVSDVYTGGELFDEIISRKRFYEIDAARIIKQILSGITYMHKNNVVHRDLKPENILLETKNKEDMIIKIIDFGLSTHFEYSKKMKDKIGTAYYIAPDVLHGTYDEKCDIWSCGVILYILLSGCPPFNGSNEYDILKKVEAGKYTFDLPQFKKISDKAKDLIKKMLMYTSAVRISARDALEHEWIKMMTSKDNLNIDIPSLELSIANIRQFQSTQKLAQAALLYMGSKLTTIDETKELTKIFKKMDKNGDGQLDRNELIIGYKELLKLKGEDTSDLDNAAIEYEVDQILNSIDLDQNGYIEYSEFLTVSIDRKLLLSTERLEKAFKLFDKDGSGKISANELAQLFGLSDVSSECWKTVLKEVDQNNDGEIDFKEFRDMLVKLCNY

Calcium-dependent protein kinase 1 (Plasmodium falciparum (isolate 3D7)), sequence (P62344 whole entry, looked up): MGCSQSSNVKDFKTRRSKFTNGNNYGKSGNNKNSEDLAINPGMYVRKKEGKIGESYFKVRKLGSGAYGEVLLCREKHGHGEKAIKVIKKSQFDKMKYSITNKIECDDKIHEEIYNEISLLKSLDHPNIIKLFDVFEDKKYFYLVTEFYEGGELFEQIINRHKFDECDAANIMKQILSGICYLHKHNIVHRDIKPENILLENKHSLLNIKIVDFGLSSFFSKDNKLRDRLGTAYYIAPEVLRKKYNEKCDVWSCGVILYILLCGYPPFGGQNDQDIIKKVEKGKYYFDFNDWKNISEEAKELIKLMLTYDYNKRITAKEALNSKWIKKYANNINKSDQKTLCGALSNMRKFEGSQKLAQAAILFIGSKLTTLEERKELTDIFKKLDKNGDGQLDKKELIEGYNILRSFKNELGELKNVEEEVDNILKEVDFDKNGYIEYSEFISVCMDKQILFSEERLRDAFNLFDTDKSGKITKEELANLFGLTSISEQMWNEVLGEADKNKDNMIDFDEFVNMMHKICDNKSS
Plasmodium falciparum protein kinase 6 (PK6, PF3D7_1337100), sequence (Q8IDW1 1-305): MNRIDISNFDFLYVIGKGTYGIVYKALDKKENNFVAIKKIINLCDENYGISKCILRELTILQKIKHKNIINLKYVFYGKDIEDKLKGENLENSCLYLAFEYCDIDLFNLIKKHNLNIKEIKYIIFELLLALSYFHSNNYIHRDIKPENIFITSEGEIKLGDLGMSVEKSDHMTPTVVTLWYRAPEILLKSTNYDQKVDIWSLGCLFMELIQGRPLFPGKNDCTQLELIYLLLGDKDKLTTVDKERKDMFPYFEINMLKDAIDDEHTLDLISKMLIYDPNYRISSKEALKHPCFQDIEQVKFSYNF
Protein kinase 7 (PK7), Plasmodium falciparum 3D7 (PF3D7_0213400), sequence (Q7YTF7 1-343): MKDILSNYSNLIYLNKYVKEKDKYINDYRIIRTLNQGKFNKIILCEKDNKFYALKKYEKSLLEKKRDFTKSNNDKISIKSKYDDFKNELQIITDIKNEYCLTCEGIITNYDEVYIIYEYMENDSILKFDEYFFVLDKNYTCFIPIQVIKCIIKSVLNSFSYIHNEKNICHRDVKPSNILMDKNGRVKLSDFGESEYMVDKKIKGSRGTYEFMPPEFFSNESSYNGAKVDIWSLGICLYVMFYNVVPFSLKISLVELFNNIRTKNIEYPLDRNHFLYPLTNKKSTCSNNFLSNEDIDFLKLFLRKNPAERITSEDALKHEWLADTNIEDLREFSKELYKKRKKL
L-lactate dehydrogenase (Plasmodium falciparum (isolate CDC / Honduras)), sequence (Q27743 whole entry, looked up): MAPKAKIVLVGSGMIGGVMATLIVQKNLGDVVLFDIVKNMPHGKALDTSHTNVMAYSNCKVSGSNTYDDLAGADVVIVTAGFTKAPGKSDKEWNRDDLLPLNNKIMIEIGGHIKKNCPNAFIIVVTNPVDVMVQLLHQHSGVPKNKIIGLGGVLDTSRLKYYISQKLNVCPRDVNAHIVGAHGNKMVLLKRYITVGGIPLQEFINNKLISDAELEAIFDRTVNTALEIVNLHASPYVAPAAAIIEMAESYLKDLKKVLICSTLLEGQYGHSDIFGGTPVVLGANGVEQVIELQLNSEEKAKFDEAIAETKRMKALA

## NC(N)=Nc1nc(-c2cccc(NC(=O)NCCc3c[nH]c4ccc(OCc5ccccc5)cc34)c2)cs1
[1]
  growth inhibition: 30%
[2]
  inhibition: -2%
[3]
  inhibition: 0%
[4]
  growth inhibition: 101% (active)
[5]
  outcome: inactive
[6]
  outcome: inactive
[7]
  outcome: inactive
[8]
  outcome: inactive

## c1ccc(CN2CCN(c3cc(-c4cncc(-c5ccccc5)c4)nc(-c4ccccc4)n3)CC2)cc1
[1]
  growth inhibition: 12%
[2]
  inhibition: 9%
[3]
  inhibition: 0%
[4]
  growth inhibition: 88% (active)
[5]
  outcome: inactive
[6]
  outcome: inactive
[7]
  outcome: inactive
[8]
  outcome: inactive

## Cc1cc(N)c2cc(NC(=O)/C=C/c3ccc([N+](=O)[O-])cc3)ccc2n1
[1]
  growth inhibition: 80% (active)
[2]
  inhibition: 76% (active)
[3]
  inhibition: -2%
[4]
  growth inhibition: 100% (active)
[5]
  outcome: inactive
[6]
  outcome: inactive
[7]
  outcome: inactive
[8]
  outcome: inactive

## Cc1cccc2[nH]c(-c3ccc(-c4ccc(CN5CCC(C(N)=O)CC5)cc4)cc3)nc12
[1]
  growth inhibition: 32%
[2]
  inhibition: 8%
[3]
  inhibition: 1%
[4]
  growth inhibition: 91% (active)
[5]
  outcome: inactive
[6]
  outcome: inactive
[7]
  outcome: inactive
[8]
  outcome: inactive

## O=C(/C=C/c1ccc(Cl)c(Cl)c1)NCCCCCN1CCCN(C(=O)Nc2ccc(Cl)c(C(F)(F)F)c2)CC1
[1]
  growth inhibition: 16%
[2]
  inhibition: 35%
[3]
  inhibition: 4%
[4]
  growth inhibition: 102% (active)
[5]
  outcome: inactive
[6]
  outcome: inactive
[7]
  outcome: inactive
[8]
  outcome: inactive

## COc1cccc(C=NNc2cc(C)nc3ccccc23)c1
[1]
  growth inhibition: 46%
[2]
  inhibition: 16%
[3]
  inhibition: -8%
[4]
  growth inhibition: 101% (active)
[5]
  outcome: inactive
[6]
  outcome: inactive
[7]
  outcome: inactive
[8]
  outcome: inactive

## Cc1cccc2[nH]c(-c3cccc(-c4ccc(CNCc5ccc(S(C)(=O)=O)cc5)cc4)c3)nc12
[1]
  growth inhibition: 98% (active)
[2]
  inhibition: 8%
[3]
  inhibition: 6%
[4]
  growth inhibition: 101% (active)
[5]
  outcome: inactive
[6]
  outcome: inactive
[7]
  outcome: inactive
[8]
  outcome: inactive

## CC(C)(C)Oc1ccc(NC(=O)c2ccccc2O)cc1
[1]
  growth inhibition: 67% (active)
[2]
  inhibition: 4%
[3]
  inhibition: -6%
[4]
  growth inhibition: 86% (active)
[5]
  outcome: inactive
[6]
  outcome: inactive
[7]
  outcome: inactive
[8]
  outcome: inactive

## c1csc(-c2nc(NCC3CCCO3)ncc2-c2ccsc2)n1 (stereo not given)
[1]
  growth inhibition: 83% (active)
[2]
  inhibition: -4%
[3]
  inhibition: 1%
[4]
  growth inhibition: 89% (active)
[5]
  outcome: inactive
[6]
  outcome: inactive
[7]
  outcome: inactive
[8]
  outcome: inactive

## C=CCOC(=O)N1CCC(CNCc2ccc(-c3cccc(-c4nc5ccc(F)cc5[nH]4)c3)cc2)C1 (stereo not given)
[1]
  growth inhibition: 99% (active)
[2]
  inhibition: 26%
[3]
  inhibition: -2%
[4]
  growth inhibition: 102% (active)
[5]
  outcome: inactive
[6]
  outcome: inactive
[7]
  outcome: inactive
[8]
  outcome: inactive

## COc1cc(CCN=C(N)/C=C/c2ccc(Cl)cc2)ccc1Cl
[1]
  growth inhibition: 16%
[2]
  inhibition: 68% (active)
[3]
  inhibition: 3%
[4]
  growth inhibition: 100% (active)
[5]
  outcome: inactive
[6]
  outcome: inactive
[7]
  outcome: inactive
[8]
  outcome: inactive

## C=C(NC(=O)c1cc(C)cc(C)c1)C(=O)OC
[1]
  growth inhibition: -2%
[2]
  inhibition: 21%
[3]
  inhibition: -3%
[4]
  growth inhibition: 95% (active)
[5]
  outcome: inactive
[6]
  outcome: inactive
[7]
  outcome: inactive
[8]
  outcome: inactive

## Cc1ccc(S(=O)(=O)N2CCCN(C(=O)c3cc(-c4ccccc4)n[nH]3)CC2)cc1
[1]
  growth inhibition: 93% (active)
[2]
  inhibition: 11%
[3]
  inhibition: -2%
[4]
  growth inhibition: 96% (active)
[5]
  outcome: inactive
[6]
  outcome: inactive
[7]
  outcome: inactive
[8]
  outcome: inactive

## O=C(Nc1ccc(C(F)(F)F)cc1)c1cccc(S(=O)(=O)NC2CCN(CC3CCCCC3)C2)c1 (stereo not given)
[1]
  growth inhibition: 10%
[2]
  inhibition: 32%
[3]
  inhibition: -2%
[4]
  growth inhibition: 98% (active)
[5]
  outcome: inactive
[6]
  outcome: inactive
[7]
  outcome: inactive
[8]
  outcome: inactive

## Cc1nc2ccc([N+](=O)[O-])cc2c(=O)n1OCc1ccccc1
[1]
  growth inhibition: -1%
[2]
  inhibition: 2%
[3]
  inhibition: -2%
[4]
  growth inhibition: 98% (active)
[5]
  outcome: inactive
[6]
  outcome: inactive
[7]
  outcome: inactive
[8]
  outcome: inactive

## c1cc(CNCc2ccc3c(c2)OCO3)cc(-c2cccc(CNc3ccc4ncccc4c3)c2)c1
[1]
  growth inhibition: 27%
[2]
  inhibition: 18%
[3]
  inhibition: -4%
[4]
  growth inhibition: 98% (active)
[5]
  outcome: inactive
[6]
  outcome: inactive
[7]
  outcome: inactive
[8]
  outcome: inactive

## c1ccc(CCNc2ccnc(Nc3ccc4cn[nH]c4c3)n2)cc1
[1]
  growth inhibition: 100% (active)
[2]
  inhibition: 54% (active)
[3]
  inhibition: -3%
[4]
  growth inhibition: 101% (active)
[5]
  outcome: inactive
[6]
  outcome: inactive
[7]
  outcome: inactive
[8]
  outcome: inactive

## Cc1cc2nc(-c3ccc(SCC(=O)Nc4ccc5c(c4)OCCO5)nc3)[nH]c2cc1C
[1]
  growth inhibition: 6%
[2]
  inhibition: 17%
[3]
  inhibition: 9%
[4]
  growth inhibition: 85% (active)
[5]
  outcome: inactive
[6]
  outcome: inactive
[7]
  outcome: inactive
[8]
  outcome: inactive

## O=C(c1ccc(-c2cnc3[nH]cc(-c4ccc(C(=O)N5CCOCC5)cc4)c3c2)cc1)N1CCOCC1
[1]
  growth inhibition: -3%
[2]
  inhibition: 19%
[3]
  inhibition: -4%
[4]
  growth inhibition: 91% (active)
[5]
  outcome: inactive
[6]
  outcome: inactive
[7]
  outcome: inactive
[8]
  outcome: inactive

## Oc1ccc(Nc2nc(NCc3ccco3)c3ccccc3n2)cc1
[1]
  growth inhibition: 78% (active)
[2]
  inhibition: 7%
[3]
  inhibition: -3%
[4]
  growth inhibition: 101% (active)
[5]
  outcome: inactive
[6]
  outcome: inactive
[7]
  outcome: inactive
[8]
  outcome: inactive
